Laboratory results published in PubChem BioAssay AID1159580 (chemical genetic matrix, 2015).
The campaign covered roughly 5,500 compounds. About 2,000 (36%) were called active. Inconclusive results (about 18%) are left out. Cut-off read from the data, not from the text of the source: active = normalized growth mostly below about 0.91 (no sharp cut-off); inconclusive = no clear call, values can overlap the other calls; inactive = mostly above about 0.92. The list shows a part of the results.

Assay: chemical genetic growth profiling, strain panel (AID 1159580);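 note: tested at 20 µM; growth read once vehicle control cultures reached saturation at 30 °C; 1 = growth at the plate median or of vehicle wells; lower values mean less growth of the strain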
Conditions: S. cerevisiae deletion strains, growth OD

Measured: normalized growth

CC(=O)O[C@@H]1CC2C(C)(C)[C@@H](O)CC[C@]2(C)C2CC[C@@]3(C)[C@H](c4ccoc4)OC(=O)[C@H]4O[C@]43[C@@]21C (some centres not stated)
inactive: locus YAL021C, strain ccr4, active compounds read low 1.02 | locus YAL026C, strain drs2, active compounds read low 0.989 | locus YAL030W, strain snc1, active compounds read low 0.996 | locus YBL061C, strain skt5, active compounds read low 0.984 | locus YBR009C, strain hhf1, active compounds read low 1 | locus YBR023C, strain chs3, active compounds read low 0.991 | locus YBR171W, strain sec66, active compounds read low 0.993 | locus YBR229C, strain ROT2, active compounds read low 1.01 | locus YBR231C, strain swc5, active compounds read low 0.995 | locus YBR279W, strain paf1, active compounds read low 0.998 | locus YCL011C, strain gbp2, active compounds read low 0.985 | locus YCL016C, strain dcc1, active compounds read low 0.995 | locus YCL029C, strain bik1, active compounds read low 0.997 | locus YCL061C, strain MRC1, active compounds read low 0.994 | locus YCL069W, strain vba3, active compounds read low 0.988 | locus YCR088W, strain abp1, active compounds read low 0.988 | locus YDL005C, strain med2, active compounds read low 0.988 | locus YDL035C, strain GPR1, active compounds read low 0.967 | locus YDL040C, strain nat1, active compounds read low 0.986 | locus YDL074C, strain BRE1, active compounds read low 0.947 | locus YDL101C, strain DUN1, active compounds read low 1.02 | locus YDL134C, strain PPH21, active compounds read low 1 | locus YDL185W, strain tfp1, active compounds read low 1 | locus YDL192W, strain arf1, active compounds read low 0.964 | locus YDR001C, strain nth1, active compounds read low 0.996 | locus YDR069C, strain doa4, active compounds read low 1.01 | locus YDR101C, strain arx1, active compounds read low 0.973 | locus YDR137W, strain rgp1, active compounds read low 0.986 | locus YDR159W, strain sac3, active compounds read low 0.964 | locus YDR162C, strain NBP2, active compounds read low 0.987 | locus YDR195W, strain ref2 0.981 | locus YDR297W, strain sur2, active compounds read low 1.01 | locus YDR318W, strain mcm21, active compounds read low 0.99 | locus YDR334W, strain swr1, active compounds read low 1.01 | locus YDR335W, strain msn5, active compounds read low 0.995 | locus YDR388W, active compounds read low 1.02 | locus YDR392W, strain spt3, active compounds read low 0.968 | locus YDR502C, strain sam2, active compounds read low 1 | locus YEL003W, strain gim4, active compounds read low 0.987 | locus YEL037C, strain rad23, active compounds read low 0.995 | locus YEL061C, strain CIN8 (second series), active compounds read low 0.992 | locus YEL061C, strain CIN8, active compounds read low 1 | locus YER015W, strain faa2, active compounds read low 0.996 | locus YER016W, strain bim1, active compounds read low 0.989 | locus YER110C, active compounds read low 1.02 | locus YER111C, strain swi4, active compounds read low 0.98 | locus YER155C, strain BEM2 (second series), active compounds read low 1.01 | locus YER155C, strain BEM2, active compounds read low 1.02 | locus YER167W, strain BCK2, active compounds read low 0.996 | locus YFR010W, strain ubp6, active compounds read low 0.993 | locus YGL078C, strain dbp3, active compounds read low 1.02 | locus YGL086W, strain mad1, active compounds read low 0.998 | locus YGL167C, strain pmr1, active compounds read low 0.998 | locus YGL173C, strain kem1, active compounds read low 0.998 | locus YGL227W, strain vid30, active compounds read low 0.989 | locus YGL240W, strain doc1, active compounds read low 0.966 | locus YGL248W, strain PDE1, active compounds read low 1.01 | locus YGL253W, strain hxk2, active compounds read low 0.95 | locus YGR135W, strain pre9, active compounds read low 1.04 | locus YGR252W, strain gcn5, active compounds read low 0.975 | locus YHR013C, strain ard1, active compounds read low 0.988 | locus YHR027C, strain rpn1, active compounds read low 0.983 | locus YHR030C, strain SLT2, active compounds read low 1.01 | locus YHR079C, strain IRE1 (second series), active compounds read low 1.01 | locus YHR079C, strain IRE1, active compounds read low 1.02 | locus YHR094C, strain hxt1, active compounds read low 1.01 | locus YHR129C, strain ARP1, active compounds read low 1.01 | locus YHR142W, strain chs7, active compounds read low 0.992 | locus YHR200W, strain rpn10, active compounds read low 1.01 | locus YIL066C, strain RNR3, active compounds read low 0.967 | locus YIL073C, strain SPO22, active compounds read low 1.03 | locus YIL125W, strain kgd1, active compounds read low 1.01 | locus YIR030C, strain dcg1, active compounds read low 1 | locus YJL092W, strain hpr5, active compounds read low 0.995 | locus YJL095W, strain BCK1 (second series), active compounds read low 1.01 | locus YJL095W, strain BCK1, active compounds read low 1.01 | locus YJL115W, strain asf1, active compounds read low 0.997 | locus YJL129C, strain trk1, active compounds read low 0.976 | locus YJL134W, strain LCB3, active compounds read low 1.01 | locus YJL154C, strain vps35, active compounds read low 0.994 | locus YJL164C, strain tpk1, active compounds read low 1 | locus YJL166W, strain qcr8, active compounds read low 0.988 | locus YJL168C, strain set2, active compounds read low 1.01 | locus YJL187C, strain SWE1 (second series), active compounds read low 1.02 | locus YJL187C, strain SWE1, active compounds read low 0.991 | locus YJR043C, strain POL32, active compounds read low 0.979 | locus YJR066W, strain TOR1, active compounds read low 0.966 | locus YKL009W, strain mrt4, active compounds read low 0.964 | locus YKL068W, active compounds read low 1.01 | locus YKL085W, strain MDH1 (second series), active compounds read low 1 | locus YKL085W, strain MDH1, active compounds read low 1 | locus YKL160W, strain elf1, active compounds read low 0.997 | locus YKR001C, strain vps1, active compounds read low 1 | locus YKR026C, strain gcn3, active compounds read low 1 | locus YKR091W, strain srl3, active compounds read low 1 | locus YLL001W, strain dnm1, active compounds read low 0.996 | locus YLL026W, active compounds read low 0.997 | locus YLL041C, strain sdh2, active compounds read low 0.997 | locus YLR027C, strain aat2, active compounds read low 0.999 | locus YLR039C, strain RIC1, active compounds read low 0.981 | locus YLR058C, strain SHM2, active compounds read low 1 | locus YLR102C, strain apc9, active compounds read low 1.01 | locus YLR113W, strain HOG1, active compounds read low 0.968 | locus YLR221C, strain rsa3, active compounds read low 0.987 | locus YLR258W, strain gsy2, active compounds read low 1.01 | locus YLR262C, strain YPT6 (second series), active compounds read low 0.967 | locus YLR262C, strain YPT6, active compounds read low 0.974 | locus YLR268W, strain sec22, active compounds read low 0.967 | locus YLR320W, strain mms22, active compounds read low 0.989 | locus YLR330W, strain CHS5, active compounds read low 0.999 | locus YLR342W, strain FKS1, active compounds read low 0.992 | locus YLR357W, strain rsc2, active compounds read low 1.03 | locus YLR370C, strain arc18, active compounds read low 1.01 | locus YLR371W, strain rom2, active compounds read low 1.03 | locus YLR384C, strain iki3, active compounds read low 0.992 | locus YLR418C, strain cdc73, active compounds read low 0.968 | locus YML016C, strain PPZ1, active compounds read low 1.01 | locus YML032C, strain rad52, active compounds read low 0.997 | locus YML120C, strain ndi1, active compounds read low 1 | locus YML124C, strain tub3, active compounds read low 1 | locus YMR058W, strain fet3, active compounds read low 1.01 | locus YMR078C, strain ctf18, active compounds read low 1.01 | locus YMR125W, strain sto1, active compounds read low 1.02 | locus YMR129W, active compounds read low 0.993 | locus YMR205C, strain PFK2, active compounds read low 0.993 | locus YMR223W, strain ubp8, active compounds read low 1.01 | locus YMR231W, strain pep5, active compounds read low 0.959 | locus YMR307W, strain GAS1, active compounds read low 0.953 | locus YNL067W, strain RPL9B, active compounds read low 1.05 | locus YNL071W, strain lat1, active compounds read low 0.993 | locus YNL153C, strain GIM3, active compounds read low 1.04 | locus YNL183C, strain NPR1, active compounds read low 0.976 | locus YNL209W, strain ssb2, active compounds read low 0.992 | locus YNL233W, strain BNI4, active compounds read low 1.01 | locus YNL248C, strain rpa49, active compounds read low 0.995 | locus YNL250W, strain rad50, active compounds read low 1.04 | locus YNL271C, strain bni1, active compounds read low 0.999 | locus YNL298W, strain CLA4, active compounds read low 0.991 | locus YNL307C, strain MCK1, active compounds read low 1.01 | locus YNL322C, strain KRE1 (second series), active compounds read low 0.989 | locus YNR049C, strain mso1, active compounds read low 0.994 | locus YNR052C, strain pop2, active compounds read low 1.02 | locus YOL006C, strain TOP1, active compounds read low 0.891 | locus YOL012C, strain htz1 1.11 | locus YOL147C, strain pex11, active compounds read low 0.996 | locus YOR001W, strain rrp6, active compounds read low 0.981 | locus YOR061W, strain CKA2, active compounds read low 0.985 | locus YOR069W, strain VPS5, active compounds read low 1.01 | locus YOR070C, strain gyp1, active compounds read low 0.988 | locus YOR080W, strain dia2, active compounds read low 0.99 | locus YOR083W, strain WHI5, active compounds read low 1 | locus YOR106W, strain vam3, active compounds read low 0.984 | locus YOR136W, strain idh2, active compounds read low 1 | locus YOR144C, strain elg1, active compounds read low 1 | locus YOR184W, strain ser1, active compounds read low 0.949 | locus YOR231W, strain MKK1, active compounds read low 0.998 | locus YOR265W, strain rbl2, active compounds read low 1 | locus YOR270C, strain vph1, active compounds read low 0.912 | locus YOR290C, strain snf2, active compounds read low 0.978 | locus YOR316C, strain cot1, active compounds read low 1.01 | locus YPL051W, strain arl3, active compounds read low 1.01 | locus YPL078C, strain atp4, active compounds read low 0.991 | locus YPL106C, strain sse1, active compounds read low 1.01 | locus YPL240C, strain hsp82, active compounds read low 0.989 | locus YPL241C, strain CIN2, active compounds read low 1 | locus YPL256C, strain CLN2, active compounds read low 1.06 | locus YPR119W, strain clb2, active compounds read low 1.02 | locus YPR141C, strain kar3, active compounds read low 1.01 | locus YPR163C, strain tif3, active compounds read low 1 | locus YPR167C, strain met16, active compounds read low 1 | strain wtn01, active compounds read low 0.976
active: locus YBR021W, strain FUR4, active compounds read low 0.823
